This passage reports Potency results from PubChem BioAssay (NCATS).

Records with an inconclusive call do not appear. A call without a number means that no potency is given here. The source made the active and inactive calls. Unless noted, calls follow the shape of the full dose curve.

Sequence of Nucleoprotein (Lymphocytic choriomeningitis virus (strain Armstrong)) (P09992 whole entry, looked up): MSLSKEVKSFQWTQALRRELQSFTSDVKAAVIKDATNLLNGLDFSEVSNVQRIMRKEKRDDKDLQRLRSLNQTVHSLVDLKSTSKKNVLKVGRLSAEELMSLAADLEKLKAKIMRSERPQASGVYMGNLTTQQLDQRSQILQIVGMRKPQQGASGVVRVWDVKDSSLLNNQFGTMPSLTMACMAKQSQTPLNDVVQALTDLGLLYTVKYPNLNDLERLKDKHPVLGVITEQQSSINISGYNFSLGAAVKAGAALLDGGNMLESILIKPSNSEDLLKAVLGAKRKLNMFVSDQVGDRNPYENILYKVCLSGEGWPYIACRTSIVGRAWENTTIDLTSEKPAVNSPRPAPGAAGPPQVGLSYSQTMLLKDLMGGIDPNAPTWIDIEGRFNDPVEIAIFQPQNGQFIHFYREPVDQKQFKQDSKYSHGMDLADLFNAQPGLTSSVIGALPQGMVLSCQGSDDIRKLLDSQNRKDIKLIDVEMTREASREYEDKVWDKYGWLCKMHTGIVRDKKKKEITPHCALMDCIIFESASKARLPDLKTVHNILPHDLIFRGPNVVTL

Tested on in the first assay: not listed separately
Kind of assay: qHTS for Inhibitors of the Functional Ribonucleoprotein Complex (vRNP) of Lymphocytic Choriomeningitis Arenaviruses (LCMV): Viability assay - alamar blue signal for LCMV Primary Screen (AID 1347085; calls by dose curve; tested in HEK293 reporter line; also: nearly all actives have a fitted effect of over 80% in size). The settings on record: alamar blue viability counter-screen, LCMV vRNP screen cells; series mostly up to 57.5 µM. (In general: qHTS replaces the single test concentration by a dilution series.)
Turning to `O=c1[nH]c2cc(C(F)(F)F)ccc2n1-c1cc(C(F)(F)F)ccc1O`, the Potency entry was “inactive”.
`Nc1ccc(N2C(=O)c3ccccc3C2=O)c(Cl)c1`: the Potency entry was “inactive”.
Regarding `Cn1c(=O)[nH]c2ncn(C)c2c1=O`, the Potency result is “inactive”.
Turning to `CCN(CC)CCOC(=O)c1cc(Cl)c(N)cc1OC`, the Potency entry was “inactive”.
In the case of `N#C/C(=C\c1ccc(O)c(O)c1)C(=O)NCCCc1ccccc1`, the Potency result was “inactive”.
On the same count and under the same terms, to `C#CC(N)CCC(=O)O` (stereo not given) belongs “inactive”; to `Fc1cccc(/C=N/N=C/c2cccc(F)c2)c1`, “inactive”; to `N.N.O=C(O)C1(C(=O)O)CCC1.[Pt]`, “inactive”.
On to `CN1CCC[C@H]1c1cccnc1`, for which the Potency entry was “inactive”.
Regarding `c1ccc2c(c1)CC(N1CCN(c3cccc4c3OCCO4)CC1)C2`, the Potency entry was “inactive”.
On to `O=C(O)C1CCNCC1`, for which the Potency entry was “inactive”.
`CCn1c(=O)[nH]c2cc(Cl)c(Cl)cc21`: the Potency result was “inactive”.
In the case of `CN1CCc2cccc3c2C1Cc1ccc(O)c(O)c1-3` (stereo not given), the Potency entry is “inactive”.
As to `N[C@H](C(=O)O)[C@H](O)C(=O)O`, the Potency entry is “inactive”.
Still for that read-out and setting: to `CN[C@H](CC(C)C)C(=O)N[C@H]1C(=O)N[C@@H](CC(N)=O)C(=O)N[C@@H]2C(=O)N[C@H]3C(=O)N[C@H](C(=O)N[C@H](C(=O)O)c4cc(O)cc(O)c4-c4cc3ccc4O)[C@H](O)c3ccc(c(Cl)c3)Oc3cc2cc(c3O[C@@H]2O[C@H](CO)[C@@H](O)[C@H](O)[C@@H]2O[C@H]2C[C@](C)(N)[C@H](O)[C@H](C)O2)Oc2ccc(cc2Cl)[C@H]1O` belongs “inactive”; to `COc1ccc2c(c1)c(CC(=O)O)c(C)n2Cc1ccc(Cl)cc1`, “inactive”.
`CCSC(=N)N`: the Potency entry was “inactive”.
Consider `N#CC(C#N)=C(N)/C(C#N)=C/c1ccc(O)cc1`, for which the Potency result is “inactive”.
On to `C[C@]12C=CC(=O)C=C1CC[C@@H]1C2=CC[C@]2(C)[C@@H](C(=O)CN3CCN(c4cc(N5CCCC5)nc(N5CCCC5)n4)CC3)CC[C@@H]12`, for which the Potency entry is “inactive”.
In the case of `COc1cc2c(CCNC(C)=O)c[nH]c2cc1Cl`, the Potency entry was “inactive”.
In the case of `CN[C@H](CC(=O)O)C(=O)O`, the Potency result was “inactive”.
Take `CNc1cc(NS(=O)(=O)c2ccc(N)cc2)nc(NC)n1`: the Potency result is “inactive”.
As for `CC(C)NC[C@H](O)COc1ccc(CC(N)=O)cc1`, the Potency result was “inactive”.
In the case of `Ic1ccc(N2CCN(Cc3c[nH]c4ncccc34)CC2)cc1`, the Potency result is “inactive”.
On to `O=C(O)CC1CC(c2ccccc2)=NO1` (stereo not given), for which the Potency result is “inactive”.
Same read-out and setting: then `CC[C@H](NC(=O)c1c(C)c(-c2ccccc2)nc2ccccc12)c1ccccc1`, with “inactive”; and `N=C(N)SCCc1cnc[nH]1`, with “inactive”.
Take `O=[N+]([O-])c1ccc(CSc2ncnc3c2ncn3[C@@H]2O[C@H](CO)[C@@H](O)[C@H]2O)cc1`: the Potency entry was “inactive”.
In the case of `Nc1ncnc2c1nc(Sc1ccc(Cl)cc1)n2[C@H]1OC2COP(=O)(O)O[C@@H]2C1O` (stereo not given in full), the Potency result is “inactive”.
Still for that read-out and setting: then `COc1ccccc1N1CCN(CCN(C(=O)c2ccc(F)cc2)c2ccccn2)CC1`, with “inactive”; and `C=CC[C@H](N)C(=O)O`, with “inactive”.
As for `NOCC(=O)O`, the Potency result was “inactive”.
For the molecule `Nc1c(S(=O)(=O)O)cc(Nc2ccc(Nc3nc(Cl)nc(Nc4ccc(S(=O)(=O)O)cc4)n3)c(S(=O)(=O)O)c2)c2c1C(=O)c1ccccc1C2=O`, the Potency result was “inactive”.
As to `O=C(c1ccc2c(c1)OCCO2)N1CCCCC1`, the Potency entry is “inactive”.
Turning to `CSC(=N)N`, the Potency entry was “inactive”.
The same measure, in the same setting: to `Nc1ncnc2c1ncn2[C@@H]1O[C@H](COP(=O)(O)CP(=O)(O)OP(=O)(O)O)[C@@H](O)[C@H]1O` belongs “inactive”; to `N#C/C(=C\c1ccc(O)c(O)c1)C(=O)Nc1ccccc1`, “inactive”.
Regarding `NCCSSCCN`, the Potency entry was “inactive”.
As to `N.N.N.N.N.N.N.N.N.N.N.N.N.N.O.O.[Ru+4].[Ru+5].[Ru+5]`, the Potency result was “inactive”.
`O=C(c1cc(O)c(O)c([N+](=O)[O-])c1)c1ccccc1F`: the Potency entry was “inactive”.

A further assay addresses Nucleoprotein (Lymphocytic choriomeningitis virus (strain Armstrong)) (UniProt P09992). Put plainly: qHTS for Inhibitors of the Functional Ribonucleoprotein Complex (vRNP) of Lymphocytic Choriomeningitis Arenaviruses (LCMV): LCMV Primary Screen - GLuc reporter signal (AID 1347086). Also: nearly all actives have a fitted effect of over 70% in size. The note with it: LCMV minigenome vRNP cell assay, Gaussia luciferase reporter; series mostly up to 57.5 µM.
For the molecule `O=c1[nH]c2cc(C(F)(F)F)ccc2n1-c1cc(C(F)(F)F)ccc1O`, the Potency entry was “inactive”.
Take `Nc1ccc(N2C(=O)c3ccccc3C2=O)c(Cl)c1`: the Potency result is “inactive”.
Take `Cn1c(=O)[nH]c2ncn(C)c2c1=O`: the Potency result is “inactive”.
The same measure, in the same setting: then `CCN(CC)CCOC(=O)c1cc(Cl)c(N)cc1OC`, with “inactive”; and `N#C/C(=C\c1ccc(O)c(O)c1)C(=O)NCCCc1ccccc1`, with “inactive”.
`C#CC(N)CCC(=O)O` (stereo not given): the Potency result was “inactive”.
For the molecule `Fc1cccc(/C=N/N=C/c2cccc(F)c2)c1`, the Potency result is “inactive”.
Regarding `N.N.O=C(O)C1(C(=O)O)CCC1.[Pt]`, the Potency result was “inactive”.
Consider `CN1CCC[C@H]1c1cccnc1`, for which the Potency result is “inactive”.
With `c1ccc2c(c1)CC(N1CCN(c3cccc4c3OCCO4)CC1)C2`, the Potency result is “inactive”.
For the molecule `O=C(O)C1CCNCC1`, the Potency result was “inactive”.
Consider `CCn1c(=O)[nH]c2cc(Cl)c(Cl)cc21`, for which the Potency entry was “inactive”.
With `CN1CCc2cccc3c2C1Cc1ccc(O)c(O)c1-3` (stereo not given), the Potency entry was “inactive”.
On to `N[C@H](C(=O)O)[C@H](O)C(=O)O`, for which the Potency entry is “inactive”.
As to `CN[C@H](CC(C)C)C(=O)N[C@H]1C(=O)N[C@@H](CC(N)=O)C(=O)N[C@@H]2C(=O)N[C@H]3C(=O)N[C@H](C(=O)N[C@H](C(=O)O)c4cc(O)cc(O)c4-c4cc3ccc4O)[C@H](O)c3ccc(c(Cl)c3)Oc3cc2cc(c3O[C@@H]2O[C@H](CO)[C@@H](O)[C@H](O)[C@@H]2O[C@H]2C[C@](C)(N)[C@H](O)[C@H](C)O2)Oc2ccc(cc2Cl)[C@H]1O`, the Potency entry is “inactive”.
On to `COc1ccc2c(c1)c(CC(=O)O)c(C)n2Cc1ccc(Cl)cc1`, for which the Potency entry was “inactive”.
Consider `CCSC(=N)N`, for which the Potency entry was “inactive”.
Regarding `N#CC(C#N)=C(N)/C(C#N)=C/c1ccc(O)cc1`, the Potency result is “inactive”.
For the molecule `C[C@]12C=CC(=O)C=C1CC[C@@H]1C2=CC[C@]2(C)[C@@H](C(=O)CN3CCN(c4cc(N5CCCC5)nc(N5CCCC5)n4)CC3)CC[C@@H]12`, the Potency entry is “inactive”.
Still for that read-out and setting: then `COc1cc2c(CCNC(C)=O)c[nH]c2cc1Cl`, with “inactive”.
On the same count and under the same terms, then `CN[C@H](CC(=O)O)C(=O)O`, with “inactive”; and `CNc1cc(NS(=O)(=O)c2ccc(N)cc2)nc(NC)n1`, with “inactive”.
For `CC(C)NC[C@H](O)COc1ccc(CC(N)=O)cc1`, the Potency result is “inactive”.
As for `Ic1ccc(N2CCN(Cc3c[nH]c4ncccc34)CC2)cc1`, the Potency entry was “inactive”.
In the case of `O=C(O)CC1CC(c2ccccc2)=NO1` (stereo not given), the Potency result was “inactive”.
Regarding `CC[C@H](NC(=O)c1c(C)c(-c2ccccc2)nc2ccccc12)c1ccccc1`, the Potency result was “inactive”.
With `N=C(N)SCCc1cnc[nH]1`, the Potency entry was “inactive”.
Take `O=[N+]([O-])c1ccc(CSc2ncnc3c2ncn3[C@@H]2O[C@H](CO)[C@@H](O)[C@H]2O)cc1`: the Potency entry was “inactive”.
In the case of `Nc1ncnc2c1nc(Sc1ccc(Cl)cc1)n2[C@H]1OC2COP(=O)(O)O[C@@H]2C1O` (stereo not given in full), the Potency result is “inactive”.
Same read-out and setting: then `COc1ccccc1N1CCN(CCN(C(=O)c2ccc(F)cc2)c2ccccn2)CC1`, with “inactive”; and `C=CC[C@H](N)C(=O)O`, with “inactive”.
`NOCC(=O)O`: the Potency entry is “inactive”.
On to `Nc1c(S(=O)(=O)O)cc(Nc2ccc(Nc3nc(Cl)nc(Nc4ccc(S(=O)(=O)O)cc4)n3)c(S(=O)(=O)O)c2)c2c1C(=O)c1ccccc1C2=O`, for which the Potency entry was “inactive”.
Regarding `O=C(c1ccc2c(c1)OCCO2)N1CCCCC1`, the Potency entry is “inactive”.
Take `CSC(=N)N`: the Potency result was “inactive”.
Regarding `Nc1ncnc2c1ncn2[C@@H]1O[C@H](COP(=O)(O)CP(=O)(O)OP(=O)(O)O)[C@@H](O)[C@H]1O`, the Potency entry was “inactive”.
Turning to `N#C/C(=C\c1ccc(O)c(O)c1)C(=O)Nc1ccccc1`, the Potency result is “inactive”.
On the same count and under the same terms, then `NCCSSCCN`, with “inactive”; and `N.N.N.N.N.N.N.N.N.N.N.N.N.N.O.O.[Ru+4].[Ru+5].[Ru+5]`, with “inactive”; and `O=C(c1cc(O)c(O)c([N+](=O)[O-])c1)c1ccccc1F`, with “inactive”.
